Screening results: PubChem BioAssay, The Scripps Research Institute Molecular Screening Center
This is a sample that favours compounds with a hit; in the whole collection about 4.2% have one here.
hcDAF12 agonist: H. contortus DAF-12 nuclear receptor activators, primary screen, cell-based, luminescence, HEK293, lit1-tk-luc reporter; activation, % at 6.8 µM; HEK293 hcDAF-12 lit1-tk-luc reporter; 0% DMSO, 100% Δ7-dafachronic acid; AID 652067, 2013; 1.4% of 370,000 active;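 active = activation above the mean of all tested compounds plus 3 SD, cut at about 5.5% in these data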;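 note: 100% = response to 3 µM Δ7-dafachronic acid high control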
hgDAF12 agonist: H. glycines DAF-12 receptor agonists, primary screen, cell-based, luminescence, HEK293, GAL4 fusion, UAS-luciferase | activation, % at 6.8 µM | Nuclear hormone receptor DAF-12 (Heterodera glycines), GAL4 fusion | HEK293 GAL4-hgDAF12 UAS-luciferase reporter, agonist luminescence; normalized to butyrate control | 1.8% of 370,000 active;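 active = activation above a cutoff set at the mean of all screened compounds plus 3 SD, cut at about 10% in these data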;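 note: 0% = DMSO wells and 100% = sodium butyrate wells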
SMARCA2 act: SMARCA2 (BRM) function activators, primary screen, cell-based, luminescence, high throughput | MG213 cells, MMTV-luciferase reporter, dexamethasone, overnight | activation, % at 9.1 µM | 1% of 370,000 active | AID 652017, 2013; in the data active = activation above about 7.8%;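 note: 0% = vehicle wells and 100% = reference activator wells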
ssDAF-12 act: S. stercoralis DAF-12 nuclear receptor activators, primary screen, cell-based, luminescence, HEK293, GRIP1 co-expression, lit1-tk-luc; Nuclear hormone receptor DAF-12 (Strongyloides stercoralis); activation, % at 6.8 µM; 1% of 370,000 active; HEK293 ssDAF-12/GRIP1 lit1-tk-luc reporter; % of 3 µM dafachronic acid response; AID 652126, 2013;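 active = activation above the mean over all tested compounds plus 3 SD, cut at about 0.9% in these data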;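 note: 0% = DMSO-only wells and 100% = 3 µM delta7-dafachronic acid wells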
DAX1 StAR inh: DAX1 (NR0B1) inhibitors on StAR promoter, primary screen, cell-based, luminescence, SF-1 (NR5A1), full-length DAX-1; 1.1% of 370,000 active; HEK293T StAR-luciferase reporter, SF-1/DAX-1 repression relief; inhibition, % at 6.8 µM;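 active = inhibition above the mean over all tested compounds plus 3 SD, cut at about 3.6% in these data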;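 note: 0% = DAX-1 cells with DMSO and 100% = cells lacking DAX-1 with DMSO; higher inhibition means more luminescence from relief of DAX-1 repression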
DAX1 conf: DAX1 (NR0B1) inhibitors relieving SF-1 repression, confirmation, cell-based, luminescence, HEK293T, full-length DAX-1, SF-1 activated StAR promoter. AID 652134, 2013. 87% of 2,400 active. shares compounds with DAX1 StAR inh. inhibition, % at 6.8 µM. HEK293T StAR-promoter luciferase reporter, SF-1/DAX-1 repression;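 active = inhibition above the average of every tested compound plus 3 SD, cut at about 3.8% in these data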;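 note: 0% = DAX-1 cells with DMSO and 100% = no DAX-1 control cells with DMSO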
Target sequence (P51843 whole entry, looked up): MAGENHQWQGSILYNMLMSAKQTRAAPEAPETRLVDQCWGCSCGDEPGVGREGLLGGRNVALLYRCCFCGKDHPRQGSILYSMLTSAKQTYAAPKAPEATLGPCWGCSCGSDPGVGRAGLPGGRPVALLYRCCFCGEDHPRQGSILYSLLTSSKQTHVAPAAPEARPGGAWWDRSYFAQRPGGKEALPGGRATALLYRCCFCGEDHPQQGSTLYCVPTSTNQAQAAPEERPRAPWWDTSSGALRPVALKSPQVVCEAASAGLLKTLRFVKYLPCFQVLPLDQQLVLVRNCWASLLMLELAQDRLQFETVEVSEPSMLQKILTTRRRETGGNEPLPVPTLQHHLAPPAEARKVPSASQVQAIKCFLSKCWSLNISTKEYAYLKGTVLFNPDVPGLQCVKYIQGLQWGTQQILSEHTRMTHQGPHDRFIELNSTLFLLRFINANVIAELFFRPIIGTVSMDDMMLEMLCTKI
SF1 AF2mut Luc: StAR reporter signal changes without DAX1, counter-screen for DAX1 inhibitor project, cell-based, luminescence, AF-2 mutant SF-1, transactivation; shares compounds with DAX1 StAR inh; HEK293 StAR-luciferase, SF-1 AF2 mutant; inhibition, % at 6.8 µM; 78% of 2,400 active; AID 652136, 2013;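 active = inhibition above the mean of all tested compounds plus 3 SD, cut at about 3% in these data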;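 note: 0% = DAX-1 transfected cells with DMSO and 100% = cells without DAX-1 with DMSO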
Active calls of the source: *; . = no result shown.

SMILES	hcDAF12 agonist	hgDAF12 agonist	SMARCA2 act	ssDAF-12 act	DAX1 StAR inh	DAX1 conf	SF1 AF2mut Luc
COc1ccc(-c2cc(C(=O)NCc3cccnc3)no2)cc1	-1	7	-1	-1	0	.	.
COc1ccc(C(=O)Nc2ccc(/C(C)=N/NC(=O)c3ccncc3)cc2)cc1	1	9	5	0	1	.	.
Cc1nc2nc(-c3ccc(Cl)cc3)cn2nc1C	5	10	6	0	6.2*	9.4*	2.9*
CC(=O)Nc1c(O)[nH]c2ccccc12	1	1	-2	-1	0	.	.
C=CCCC1CN(Cc2ccc(OC)cc2)S(=O)(=O)c2c(cccc2Sc2ccc(OC)c(OC)c2)O1 (stereo unspecified)	-2	0	2	-1	-1	.	.
Cc1nc2ccc(NC(=O)Cc3ccccc3F)cc2s1	4	9	3	0	5.3*	11*	6.9*
CC(=NNC(=O)CSc1nnc(-c2ccccc2)n1-c1ccccc1)c1ccc2ccccc2c1	-2	-1	-4	-2	0	.	.
Cc1ccc(-c2nc3ccc(Br)cn3c2Cc2ccsc2)cc1	5	21*	-2	1.1*	4.7*	8.6*	5.8*
O=C(CSc1nnc(-c2cccs2)o1)Nc1cc(Cl)cc(Cl)c1	0	0	0	-1	1	.	.
COC(=O)CSc1nc2cc(C)ccc2cc1C#N	5	12*	6	1.2*	5.0*	18*	9.3*
Cc1cc2c(s1)c1cnn(Cc3cc(F)c(F)cc3F)c(=O)c1n2C	-3	0	.	-1	.	.	.
Cc1ccc(Cn2nnc3c(=O)[nH]c(C4CCCN(S(=O)(=O)c5ccc(F)cc5)C4)nc32)cc1 (stereo unspecified)	0	4	-1	-1	0	.	.
Cc1ccc(NC(=O)c2ccc(-c3cc(Cl)ccc3Cl)o2)c(C)c1	0	0	0	0	5.9*	3	1
COc1ccc(-c2cc3ccc(OCC(C)=O)cc3oc2=O)cc1	5.8*	11*	5	0	9.8*	6.5*	4.5*
CCN(CC)CCOC(=O)c1ccc(NC(=O)CCCN2C(=O)/C(=C/c3cccs3)SC2=S)cc1	0	0	3	-1	6.2*	8.5*	5.4*
O=C(c1ccc(-c2ccccc2Cl)o1)N1CCC1	1	8	5	0	5.1*	5.7*	4.3*
CCN1CCN(c2ccc(S(=O)(=O)N3CCCCC3)cc2NC(=O)/C=C/c2ccc(Cl)cc2)CC1	-1	0	-1	-1	4.8*	1	0
CCOc1cnn(-c2cc(Oc3ccc(C)cc3)ncn2)c(=O)c1Cl	-1	-1	-2	-1	0	.	.
CCn1c(SCC(=O)NN=Cc2cccc(OCc3ccccc3)c2)nnc1-c1ccc(OC)c(OC)c1	-2	-1	6	-2	-2	.	.
CN(CCO)C(=O)c1nc[nH]c1C(=O)N1CCN(c2ccccc2)CC1	0	2	-2	-1	2	.	.
C/C(=N\Nc1ccc(C(=O)O)cc1)c1ccc(-n2ccnc2)cc1	3	12*	2	-1	6.8*	8.3*	5.3*
Cc1ccc(-c2nc3ccccc3c(=O)n2N)cc1	4	3	0	1	1	.	.
Cc1ccc(Cn2nnc3c2-c2cc(F)ccc2S(=O)(=O)N(C(C)(C)C)C3)cc1	-2	-3	-5	0	0	.	.
Cc1ccc(NC(=O)NCCN2C(=O)C3C4C=CC(C4)C3C2=O)cc1 (stereo unspecified)	6.5*	10	3	-1	5.1*	13*	6.1*
Cc1ccc2nc(SCC(=O)N3CCCC3)[nH]c2c1	4	10	7	0	4.8*	12*	6.1*
SMILES	hcDAF12 agonist	hgDAF12 agonist	SMARCA2 act	ssDAF-12 act	DAX1 StAR inh	DAX1 conf	SF1 AF2mut Luc
CCOc1ccc(S(=O)(=O)Nc2ccc(C(=O)NCC3(N4CCCCC4)CCCCC3)cc2)cc1	1	1	-1	-1	8.7*	8.3*	4.9*
O=C(CNC(=O)c1ccc2c(c1)OCO2)Nc1ncccc1O	2	7	1	0	5.3*	6.1*	3.7*
O=c1cccc(-c2ccc3ccccc3c2)o1	0	7	7	-1	6.6*	5.0*	3.1*
C[C@H]1[C@@H](O)CC[C@@]23CCCN2C(=O)CCC[C@@H]13	0	-1	.	-1	.	.	.
COc1ccc(C(CNC(=O)c2cccc(NC(=O)c3cccs3)c2)N2CCCC2)cc1 (stereo unspecified)	1	2	2	-1	4.5*	6.4*	3.7*
COc1ccc(OCc2cc(C(=O)N(C)Cc3nccn3C)no2)c2ccccc12	0	3	0	0	0	.	.
CCCCNC(=O)C[C@H]1C[C@@]2(C(=O)OC)C(=C[C@H](C3CCCC3)O[C@@H]2C)N(CCC2=CCCCC2)C1=O	3	-1	-5	-1	-1	.	.
Cc1cc(NC(=O)CSc2ccc(-c3ccc(Br)cc3)nn2)no1	3	7	4	0	5.3*	0	0
COc1cc(-c2cnc3c(NC=O)cc(-c4ccsc4)cn23)cc(OC)c1OC	-2	-5	-2	-1	-3	.	.
COc1ccc(-c2ccc(NC(=O)c3ccco3)cc2)nn1	3	8	4	0	9.0*	13*	1
CCc1ccc(OCC(=O)NNC(=S)NC(=O)C2CCCCC2)c(Br)c1	0	1	1	-1	1	.	.
Cc1ccc2c(Cl)c(C(=O)NC3CC3)sc2c1	0	6	2	0	5.9*	4.4*	2
C/C(=N\NC(=O)c1ccccn1)C12CC3CC(CC(C3)C1)C2	4	13*	5	0	5.8*	5.6*	3.3*
